Several values for one entry are separate records, joined by “and”; a condition that tells them apart may be missing. Equal values may be shown once. Where a structure was tested more than once in an assay, its records may differ in their call. Activity calls are given as the source filed them. Rule for the calls: active = hit-call score of the fitted dose curve at least 0.9, where 1 is the maximum; inactive = score below 0.9.
The compounds below were run on CD40, CD40 (gene 958) (assay: BSK_LPS_CD40: BioMAP Diversity Plus: LPS Assay for CD40 Biomarker Activity (AID 2283076)). Conditions: primary human HUVEC with PBMC; actives raise or lower the signal.
Method: BSK_LPS is a cell-based, multiplexed-readout assay that uses umbilical vein endothelium and peripheral blood mononuclear cells, a human vascular primary cell co-culture, with measurements taken at 24 hours after chemical dosing in a 96-well plate.BSK_LPS_CD40 is an assay component measured in the BSK_LPS assay. It measures CD40 antibody related to regulation of gene expression using ELISA technology.Data from the assay component BSK_LPS_CD40 was analyzed into 1 assay endpoint. This assay endpoint, BSK_LPS_CD40, was analyzed with bidirectional fitting relative to DMSO as the negative control and baseline of activity. Using a type of binding reporter, gain or loss-of-signal activity can be used to understand changes in the signaling as they relate to the gene CD40. Furthermore, this assay endpoint can be referred to as a primary readout, because this assay has produced multiple assay endpoints where this one serves a signaling function. To generalize the intended target to other relatable targets, this assay endpoint is annotated to the cytokine intended target family, where the subfamily is inflammatory factor.
The levels of cell surface (or secreted, indicated by the prefix "s") biomarker endpoints were measured by ELISA. Overt cytotoxicity to cells in confluent adherent cultures (all systems other than the BT system) was assessed by measuring total protein levels using sulforhodamine B (SRB) staining in parallel cultures at the time of biomarker measurements, indicated as SRB endpoints. For proliferation assays for adherent cell types, individual cell types are cultured at sub-confluence and relative cell numbers quantified by SRB staining at time points optimized for each system (48 h: 3C and CASM3C systems; 72 h: BT and HDF3CGF systems; 96 h: SAg system). SRB was performed by staining cells with 0.1% SRB after fixation with 10% TCA and reading wells at 560 nm.Viability and proliferation of PBMC (T cells) was quantified by Alamar Blue reduction for the SAg and BT systems. For PBMC viability (referred to as PBMC Cytotoxicity within the assay endpoint names), cells were plated (75,000/well in a 96-well plate) and then chemical samples added for 1 h before addition of activators, SEB and TSST-1 (20 ng/mL final concentration each). Cells were incubated for 90 h. Then, Alamar Blue (20 uL/well) (Invitrogen, Cat DAL1100) was added for 6 h, and the plates were read with a fluorescence microplate reader at 546/580 nm (excitation/emission). For PBMC proliferation, cells were plated and activated as above but incubated for only 16 h prior to addition of Alamar Blue. Plates were read after 6 h.
For `COCC(=O)N(c1c(C)cccc1C)N1CCOC1=O`, the outcome was “inactive”. With `O=C1C=CC(=O)C=C1` the AC50 was 12.3 µM (active) and 20 µM (active). In the case of `O=P1(NCCCl)OCCCN1CCCl` (centres undefined), the outcome was “inactive”. In the case of `CC(=O)/C=C/c1ccccc1`, the AC50 was 20 µM (active). With `O=c1c2ccccc2c(=O)c2c1cc(Cl)c1[nH]c3c([nH]c12)c(Cl)cc1c(=O)c2ccccc2c(=O)c13` the outcome was “inactive”. For `Cc1ccc(OP(=O)(Oc2ccc(C)cc2)Oc2ccc(C)cc2)cc1` (tested in a mixture with another compound), the AC50 was 7.66 µM (active). For `N#CCCCCC#N`, the outcome was “inactive”. In the case of `CCCC[N+](CCCC)(CCCC)CCCC`, the outcome was “inactive”. `O=C(CCl)c1ccccc1` was tested, and the AC50 was 4.58 µM (active). For `O=C(O)CCCc1ccc(N(CCCl)CCCl)cc1`, the AC50 was 20 µM (active). In the case of `CCCOC(=O)c1ccccc1C(=O)OCCC`, the outcome was “inactive”. For `COC(C)(C)CCC[C@H](C)C/C=C/C(C)=C/C(=O)OC(C)C`, the AC50 was 20 µM (active). In the case of `Clc1ccc(-c2ccccc2)cc1`, the outcome was “inactive”. `[Cd+2].[Cl-].[Cl-]` was tested, and the AC50 was 13.1 µM (active) and the outcome was “inactive”. `O=[N+]([O-])O` was tested, and the outcome was “inactive”. `C=CCN(CC=C)C(=O)C(Cl)Cl` was tested, and the outcome was “inactive”. `O=[N+]([O-])C=Cc1ccccc1` was tested, and the AC50 was 5.97 µM (active). For `CC1(C)[C@H](C(=O)O[C@H](C#N)c2cccc(Oc3ccccc3)c2)[C@@H]1C=C(Br)Br`, the outcome was “inactive”. `CCC(C)c1cc([N+](=O)[O-])cc([N+](=O)[O-])c1OC(=O)C=C(C)C` (centres undefined) was tested, and the AC50 was 7.46 µM (active). With `Oc1cc(Cl)ccc1Cl` the outcome was “inactive”. In the case of `CC(C)(C)C(=O)CCl`, the AC50 was 28.7 µM (active). In the case of `O=S(=O)(c1ccccc1)c1ccccc1`, the outcome was “inactive”. `CC(C)(c1cc(Cl)c(O)c(Cl)c1)c1cc(Cl)c(O)c(Cl)c1` was tested, and the AC50 was 17.3 µM (active). With `Oc1ccc(C2(c3ccc(O)cc3)c3ccccc3-c3ccccc32)cc1` the AC50 was 12.1 µM (active) and 10.1 µM (active). For `CC(C)CCCCCCCOP(=O)(Oc1ccccc1)Oc1ccccc1`, the AC50 was 11.3 µM (active). With `O=C1C(Cl)=C(Cl)C(=O)C(Cl)=C1Cl` the AC50 was 15.1 µM (active). With `CC(C)(C)C(O)C(Oc1ccc(-c2ccccc2)cc1)n1cncn1` (centres undefined) the outcome was “inactive”. In the case of `CNC(=O)Oc1cc(C)c(SC)c(C)c1`, the AC50 was 20 µM (active). With `CC(C)CCCCCCCOC(=O)c1ccccc1C(=O)OCCCCCCCC(C)C` the outcome was “inactive”. With `O=[N+]([O-])c1ccc(Cl)cc1` the outcome was “inactive”. `O=c1[nH]c(Cl)c(Cl)cc1Cl` was tested, and the outcome was “inactive”. In the case of `CCc1cc(C)cc(CC)c1-c1c(OC(=O)C(C)(C)C)n2n(c1=O)CCOCC2`, the outcome was “inactive”. For `CCCCCCCCCCCC#N`, the AC50 was 30.8 µM (active). `c1ccc(Nc2ccc3ccccc3c2)cc1` was tested, and the outcome was “inactive”. With `CC(C)COP(=O)(OCC(C)C)OCC(C)C` the outcome was “inactive”. With `C=CC(=O)OCC(CC)CCCC` (centres undefined) the outcome was “inactive”. `Nc1ccc(-c2ccc(N)c(N)c2)cc1N` was tested, and the outcome was “inactive”. With `COc1ccc(CO)cc1` the outcome was “inactive”.
